Records with an inconclusive call do not appear. Entries that show only a call come without a potency. The source made the active and inactive calls. Calls come from the whole dose curve; as a rule, active = well fitted cell-killing curve with a large enough effect; inconclusive = small, poorly fitted or top-dose-only effect, or effect the other way; inactive = no such curve, though single readings can be large or run the other way.
Test: qHTS of pediatric cancer cell lines to identify multiple opportunities for drug repurposing: Confirmatory screen for RD cells (AID 1347124);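 note: cells exposed to compound for 48 h before viability readout; nearly all actives have a fitted effect of over 65% in size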
Settings: RD rhabdomyosarcoma cell viability; series mostly up to 45.9 µM
From the text: Drug repurposing or repositioning has been offered as a strategy for drug development in oncology programs. This approach has special potential for childhood cancers and other rare or orphan diseases, where the expected return on new drug development has been a disincentive to pharmaceuticals.
In this project we exploit the poly-pharmacology of drugs to discover new indications via phenotypic screening of a panel of 19 well-characterized cell lines derived from solid tumors seen in children and adolescents. The goal is to identify approved drugs with previously unrecognized anticancer properties that has the potential to reveal new mechanisms and biological processes involved in carcinogenesis or drug resistance. We employed a titration-based paradigm (quantitative high-throughput screening or qHTS), where all compounds were tested at multiple concentrations for their effect on cell viability. Concentration-response curves (CRCs) were derived directly from the primary screen, and both potency and efficacy values were used to identify compounds with robust bioactivity profiles. We screened the NIH Chemical Genomics Center (NCGC) Pharmaceutical Collection (NPC) and Mechanism Interrogation Plate (MIPE) small molecule collections of approved and investigational compounds against these cell lines; and measured metabolically active cells after 48 hours of compound treatment as a proxy for cell viability.
Assay Submitter: Nathalia J. Martinez, National Center for Advancing Translational Sciences, National Institutes of Health, Rockville, MD, USA; email: natalia.martinez@nih.gov
[1] Shen, M et al. Quantitative high-throughput phenotypic screening of pediatric cancer cell lines identifies multiple opportunities for drug repurposing. Oncotarget 2017 Dec 19;9(4):4758-4772. PMID 29435139.
The cells were obtained from University of North Carolina (UNC), Pediatric Preclinical Testing Program (PPT), and Coriell Institute (CI).
qHTS cell viability assay:
Cells were assayed in growth media at a density of 500-1,000 cells/well. Five microliters of cells were dispensed into 1,536-well, white, solid-bottom, TC-treated plates (Greiner Bio One) using a multidrop dispenser and incubated at 37 degrees C, 5% CO2, under a humidified atmosphere for 5 hours. Twenty-three nanoliters of compounds and controls (neutral control DMSO or positive control bortezomib at final concentration of 2.3 µM) were subsequently transferred by Kalypsys pintool. For primary screens, the MIPE collection was tested at 11-point dilutions (final concentrations range from 0.78 nM to 46 µM) and the NPC collection at 8-point dilutions (final concentrations range from 0.59 nM to 46 µM). Compounds tested in follow-up screens were assayed at 11-point dilutions. Cells were incubated for 48 hours, followed by addition of 3 µL of CellTiter-Glo (Promega). After a 15 min incubation at room temperature, samples were analyzed for luminescence intensity using a ViewLux High-throughput CCD imager equipped with clear filters.
Potency is the fitted concentration of half-maximal effect.

**Q.** For `Clc1ccc(C(c2ccccc2Cl)C(Cl)Cl)cc1` (stereo unspecified), which Potency is on record?
**A.** inactive

**Q.** Which Potency does the source give for `CCC1(c2ccccc2)C(=O)NCNC1=O` here?
**A.** inactive

**Q.** With `COc1cc2c(c(OC)c1OC)-c1ccc(OC)c(=O)cc1[C@@H](NC(C)=O)CC2` as the molecule, how does the Potency read?
**A.** 0.0708 µM (active)

**Q.** For `CN1CCN(CCCN2c3ccccc3Sc3ccc(Cl)cc32)CC1`, which Potency is on record?
**A.** 18.5 µM (active)

**Q.** For `CC[C@@]1(O)C(=O)OCc2c1cc1n(c2=O)Cc2cc3c(CN(C)C)c(O)ccc3nc2-1`, which Potency is on record?
**A.** 5.85 µM (active)

**Q.** With `CN(Cc1cnc2nc(N)nc(N)c2n1)c1ccc(C(=O)N[C@@H](CCC(=O)O)C(=O)O)cc1` as the molecule, how does the Potency read?
**A.** 0.0827 µM (active)

**Q.** Which Potency does the source give for `CC(C)Cc1ccc(C(C)C(=O)O)cc1` (stereo unspecified) here?
**A.** 1.31 µM (active)

**Q.** For `NC(=O)NO`, which Potency is on record?
**A.** inactive

**Q.** With `NC12CC3CC(CC(C3)C1)C2` as the molecule, how does the Potency read?
**A.** inactive

**Q.** Which Potency does the source give for `O=C(Nc1ccc([N+](=O)[O-])cc1Cl)c1cc(Cl)ccc1O` here?
**A.** 4.56 µM (active)

**Q.** For `COC(=O)Nc1nc2ccc(C(=O)c3cccs3)cc2[nH]1`, which Potency is on record?
**A.** 0.233 µM (active)

**Q.** For `O=C1c2c(O)ccc(O)c2C(=O)c2c(NCCNCCO)ccc(NCCNCCO)c21`, which Potency is on record?
**A.** 2.61 µM (active)

**Q.** Which Potency does the source give for `CC(CCc1ccc(O)cc1)NCCc1ccc(O)c(O)c1` (stereo unspecified) here?
**A.** inactive

**Q.** Which Potency does the source give for `CS(=O)(=O)CCNCc1ccc(-c2ccc3ncnc(Nc4ccc(OCc5cccc(F)c5)c(Cl)c4)c3c2)o1` here?
**A.** inactive

**Q.** With `CC(C)NCC(O)c1ccc(O)c(O)c1` (stereo unspecified) as the molecule, how does the Potency read?
**A.** inactive

**Q.** For `CC#C[C@]1(O)CC[C@H]2[C@@H]3CCC4=CC(=O)CCC4=C3[C@@H](c3ccc(N(C)C)cc3)C[C@@]21C`, which Potency is on record?
**A.** inactive

Reference: PubChem BioAssay (NCATS)
